Laboratory results reported in PubChem BioAssay (NCI).
Where “and” joins values, the source holds several entries; their conditions need not be identical. Identical values can stand only once. Compounds without any hit were thinned out: in the full panel of roughly 83,000, 20% have a hit.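 Each cell line was grown in a 96-well plate and treated with one concentration of compound for 48 hours. Values below 10 were considered active.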 Calls of active or inactive are those of the source.

What was measured:
Assay in all cases: NCI-60 one-dose screen, 48 h (100 = growth as untreated, 0 = no growth, -100 = all killed)
Conditions in all cases: 10 µM unless noted
[1] = tested on: MOLT-4 leukemia
[2] = tested on: SR leukemia
[3] = tested on: RPMI-8226 leukemia
[4] = tested on: OVCAR-8 ovarian
[5] = tested on: OVCAR-5 ovarian
[6] = tested on: OVCAR-4 ovarian
[7] = tested on: SK-OV-3 ovarian
[8] = tested on: IGROV1 ovarian
[9] = tested on: OVCAR-3 ovarian
[10] = tested on: NCI/ADR-RES ovarian
[11] = tested on: BT-549 breast
[12] = tested on: MDA-MB-435 melanoma
[13] = tested on: SW-620 colon
[14] = tested on: MCF7 breast
[15] = tested on: HCT-116 colon
[16] = tested on: HCC-2998 colon
[17] = tested on: KM12 colon
[18] = tested on: HS 578T breast
[19] = tested on: T-47D breast

For CC[C@H](C)[C@H](NC(=O)c1ncccn1)C(=O)N(C)[C@H](C[C@@H](OC(C)=O)c1nc(C(=O)N[C@@H](Cc2ccccc2)C[C@H](C)C(=O)OC)cs1)C(C)C, the growth [1] was 20.2% (inactive), the growth [2] was 14.7% (inactive) and the growth [3] was 17.7% (inactive). For the same compound, the growth [4] was 22.8% (inactive), the growth [5] was 74.3% (inactive) and the growth [6] was 50.6% (inactive). The growth [7] was 44.1% (inactive), the growth [8] was 49.5% (inactive) and the growth [9] was -18.4% (active). The growth [10] was 70.6% (inactive), the growth [11] was 5.49% (active) and the growth [12] was -24.6% (active). For the same compound, the growth [13] was 25.8% (inactive), the growth [14] was 18.9% (inactive) and the growth [15] was 2.48% (active). The growth [16] was 60.9% (inactive) and the growth [17] was 16.1% (inactive).

In the case of O=S(=O)(c1ccc(O)cc1)c1ccccc1O, the growth [1] is reported as 103% (inactive), the growth [2] is reported as 103% (inactive) and the growth [3] is reported as 99.8% (inactive). The growth [4] was 102% (inactive), the growth [5] was 98.9% (inactive) and the growth [6] was 116% (inactive). The growth [7] was 107% (inactive), the growth [8] was 117% (inactive) and the growth [9] was 110% (inactive). The growth [18] was 104% (inactive), the growth [19] was 102% (inactive) and the growth [12] was 110% (inactive). For the same compound, the growth [13] was 106% (inactive), the growth [14] was 104% (inactive) and the growth [17] was 107% (inactive).

In the case of Clc1ccc(COC(Cn2ccnc2)c2ccc(Cl)cc2Cl)c(Cl)c1 (configuration not stated), the growth [1] is reported as 41.5% (inactive) and 45.3% (inactive), the growth [2] is reported as 65% (inactive) and the growth [3] is reported as 41.2% (inactive) and 54.6% (inactive). For the same compound, the growth [4] was 38.4% (inactive), the growth [5] was 64.5% (inactive) and -11.4% (active) and the growth [6] was 49% (inactive) and 63.2% (inactive). For the same compound, the growth [7] was 79.7% (inactive) and 91% (inactive), the growth [8] was 38.3% (inactive) and 22.3% (inactive) and the growth [9] was 48.9% (inactive) and 64.2% (inactive). For the same compound, the growth [18] was 74.3% (inactive), the growth [11] was 51.8% (inactive) and 40.9% (inactive) and the growth [13] was 58.3% (inactive) and 62.2% (inactive). For the same compound, the growth [14] was 39.3% (inactive) and 35% (inactive), the growth [15] was 14.6% (inactive) and 16.1% (inactive) and the growth [16] was 47.4% (inactive). The growth [17] was 40.2% (inactive) and 43.2% (inactive).

C[C@]12CC[C@H]3[C@@H](C[C@@H]4SC(Nc5ccccc5)=N[C@@]45C/C(=N/O)CC[C@]35C)[C@@H]1CCC2=O was tested, and the growth [1] was 20.2% (inactive), the growth [2] was 2.15% (active) and the growth [3] was -1.41% (active). For the same compound, the growth [4] was 46.7% (inactive), the growth [5] was 99.7% (inactive) and the growth [6] was 88% (inactive). For the same compound, the growth [7] was 105% (inactive), the growth [8] was 88.4% (inactive) and the growth [9] was 42.9% (inactive). For the same compound, the growth [10] was 86.2% (inactive), the growth [19] was 64.4% (inactive) and the growth [11] was 35.6% (inactive). For the same compound, the growth [12] was 51.6% (inactive), the growth [13] was 34.8% (inactive) and the growth [14] was 28.4% (inactive). The growth [15] was 9.01% (active), the growth [16] was 102% (inactive) and the growth [17] was 67.8% (inactive).

CNC(=O)Oc1ccc(Cl)cc1SSc1cc(Cl)ccc1OC(=O)NC was tested, and the growth [1] was 52.9% (inactive), the growth [2] was 67.7% (inactive) and the growth [3] was 48.1% (inactive). For the same compound, the growth [4] was 78.8% (inactive), the growth [5] was 121% (inactive) and the growth [6] was 74.5% (inactive). The growth [7] was 104% (inactive), the growth [8] was 77.4% (inactive) and the growth [9] was 54.7% (inactive). The growth [10] was 81.2% (inactive), the growth [11] was 96.4% (inactive) and the growth [13] was 87.2% (inactive). For the same compound, the growth [14] was 91.8% (inactive), the growth [15] was 91.2% (inactive) and the growth [16] was 99.8% (inactive). For the same compound, the growth [17] was 98.5% (inactive).

CCOC(=O)P(=O)(OCC)OCC was tested, and the growth [1] was 100% (inactive), the growth [2] was 92.5% (inactive) and the growth [3] was 112% (inactive). The growth [4] was 101% (inactive), the growth [5] was 112% (inactive) and the growth [7] was 98.3% (inactive). For the same compound, the growth [8] was 89.5% (inactive), the growth [9] was 113% (inactive) and the growth [18] was 109% (inactive). For the same compound, the growth [10] was 109% (inactive), the growth [19] was 108% (inactive) and the growth [12] was 120% (inactive). The growth [13] was 106% (inactive), the growth [14] was 106% (inactive) and the growth [15] was 111% (inactive). For the same compound, the growth [16] was 106% (inactive) and the growth [17] was 113% (inactive).

O=NN(c1ccccc1)c1ccccc1 was tested, and the growth [1] was 114% (inactive), the growth [2] was 99.5% (inactive) and the growth [3] was 107% (inactive). For the same compound, the growth [4] was 102% (inactive), the growth [5] was 107% (inactive) and the growth [6] was 110% (inactive). The growth [7] was 105% (inactive), the growth [9] was 102% (inactive) and the growth [18] was 107% (inactive). For the same compound, the growth [19] was 107% (inactive), the growth [11] was 122% (inactive) and the growth [12] was 105% (inactive). The growth [13] was 102% (inactive), the growth [14] was 99.8% (inactive) and the growth [15] was 95.4% (inactive). For the same compound, the growth [16] was 101% (inactive) and the growth [17] was 102% (inactive).

For COCC1OC2OC3C(COC)OC(OC4C(COC)OC(OC5C(COC)OC(OC6C(COC)OC(OC7C(COC)OC(OC8C(COC)OC(OC1C(O)C2O)C(O)C8O)C(O)C7O)C(O)C6O)C(O)C5O)C(O)C4O)C(O)C3O (configuration not stated) (tested in a mixture with another compound), the growth [1] was 99.6% (inactive), the growth [2] was 91.3% (inactive) and the growth [4] was 114% (inactive). The growth [5] was 104% (inactive), the growth [6] was 111% (inactive) and the growth [7] was 117% (inactive). The growth [8] was 184% (inactive), the growth [9] was 119% (inactive) and the growth [18] was 105% (inactive). For the same compound, the growth [19] was 113% (inactive), the growth [12] was 117% (inactive) and the growth [14] was 101% (inactive). The growth [15] was 120% (inactive), the growth [16] was 89.4% (inactive) and the growth [17] was 109% (inactive).

In the case of CC1=CC(=Nc2ccc(N(CCCl)CCCl)cc2)C=C(C)C1=O, the growth [1] is reported as -21.2% (active), the growth [2] is reported as -2.28% (active) and the growth [4] is reported as 18.7% (inactive). For the same compound, the growth [5] was 35% (inactive), the growth [6] was -35.7% (active) and the growth [7] was 49.9% (inactive). For the same compound, the growth [8] was 21% (inactive), the growth [9] was -62.5% (active) and the growth [18] was 26.7% (inactive). The growth [10] was 19.8% (inactive), the growth [19] was -17.7% (active) and the growth [11] was 52.5% (inactive). For the same compound, the growth [12] was 35.4% (inactive), the growth [15] was 7.59% (active) and the growth [16] was 55.6% (inactive). For the same compound, the growth [17] was 59.8% (inactive).
